# According to PubChem BioAssay (NCI):
# “And” between values parts separate entries of the source, which are not always exact repeats. Equal values may be shown once. Compounds without any hit were thinned out: in the full panel of roughly 83,000, 20% have a hit.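 For each line, cells grew in 96-well plates with the test compound present at a single concentration for 48 hours.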 The source made the active and inactive calls. The calls were made as follows: active = growth percent below 10; inactive = the rest.
# Tested on: SF-539 CNS
# Assay: NCI-60 one-dose screen, 48 h (100 = growth as untreated, 0 = no growth, -100 = all killed)
# Details: 10 µM unless noted
row,SMILES,growth
1,COc1ccc(C/C(C)=C(/c2ccc(OCCN3CCCC3)cc2)c2ccc(OC(=O)NCc3ccccc3)cc2)cc1,82.5% (inactive)
2,CCN(CC)CCOc1ccc(/C(=C(\Cl)c2ccccc2)c2ccccc2)cc1,-5.76% (active) and 29.9% (inactive)
3,Cc1ccc(/C=C2\COc3ccc(O)c(O)c3C2=O)cc1,-63.9% (active)
4,COc1ccc2c(c1)oc1c(C)c3c(c(C)c12)C(=O)N(Nc1ccccc1)C3=O,95.1% (inactive)
5,CCC(=C(c1ccc(OCCCN(C)C)cc1)c1ccc(OCCCN(C)C)cc1)c1ccc(Cl)cc1,-93.2% (active)
6,CCOC(=O)c1c(-c2ccc(C)cc2)c(C#N)c(=O)n(-c2cccc(C(F)(F)F)c2)c1N,97.2% (inactive)
7,S=c1nc(CS)[nH]c2ccccc12,94.7% (inactive)
8,O=C(N/N=C/c1ccc(O)cc1O)c1cccc(Nc2ccnc(C(F)(F)F)c2)c1,8.62% (active)
9,CCN(CC)CCCN1C(=O)c2c(c(C)c3c(oc4cc(OC)ccc43)c2C)C1=O,95.5% (inactive)
10,Cc1ccc(NC(=O)c2ccc(CN3CCN(C)CC3)cc2)cc1Nc1nccc(-c2cccnc2)n1,75.5% (inactive) and 38.2% (inactive)
11,COc1cc(/C=C2/C=C(c3ccc(C(C)(C)C)cc3)N(CCc3ccc(S(N)(=O)=O)cc3)C2=O)cc(OC)c1OC,59% (inactive)
12,O=c1c(/C=C/c2ccco2)nnc2sc(Nc3ccc(Cl)cc3)nn12,90.6% (inactive)
13,Nc1[nH]nc(Nc2ccccc2)c1-c1nc2ccccc2s1,55.1% (inactive)
14,CCCCCCCCn1ccc2cc(NC(=O)CN3CCN(c4nc(C)cc(N5CCCCC5)n4)CC3)ccc21,105% (inactive)
15,CC/C(=C(/c1ccc(O)cc1)c1ccc(OCCN2CCCCCC2)cc1)c1ccc(Cl)cc1,78.2% (inactive)
16,C=C(C)[C@@H]1CC[C@]2(C(=O)N3CCN(C)CC3)CC[C@]3(C)[C@H](CC[C@@H]4[C@@]5(C)CC(CCCNC(C)=O)(CCCNC(C)=O)[C@H](OC(C)=O)C(C)(C)[C@@H]5CC[C@]43C)[C@@H]12,101% (inactive)
17,CCN(c1cc(-c2ccc(CN3CCC(/C=C/S(=O)(=O)c4ccccc4)CC3)cc2)cc(C(=O)NCc2c(C)cc(C)[nH]c2=O)c1C)C1CCOCC1,59.3% (inactive)
18,Nc1nc(N)c2c(n1)NC(c1ccc(Cl)cc1)CC(c1cccc(Nc3ccncc3)c1)=N2 (stereo not drawn),63.5% (inactive)
19,C=C(c1ccc(C(=O)O)cc1)c1cc2c(cc1C)C(C)(C)CCC2(C)C,82.1% (inactive) and 80.5% (inactive)

row,SMILES,growth
1,O=C1OCC2=C1C(c1cccc([N+](=O)[O-])c1)c1cc3c(cc1N2CCO)CCC3 (stereo not drawn),-16.4% (active)
2,CCN(CC)/C([O-])=c1\cccc\c1=C1\N=C(c2ccccc2)N=C1[n+]1ccc(-c2ccccc2)cc1,89.1% (inactive)
3,Cc1nc(-n2[nH]c(=O)ccc2=O)sc1N=Nc1ccccc1,99.8% (inactive)
4,Cc1ccc(-c2nc3nc(-c4ccccc4)nc(N4CCCNCC4)c3o2)cc1,-88.5% (active)
5,O=C([C@H]1C[C@H]1c1ccc(S(F)(F)(F)(F)F)cc1)N1CCN(c2cc(Cl)ccc2C(F)(F)F)CC1,107% (inactive)
6,OB(O)c1ccsc1-c1nc2ccc3[nH]ncc3c2c2c1CCCC2,45.2% (inactive)
7,CC[C@]12CN3CCc4c([nH]c5ccccc45)[C@@](C(=O)OC)(c4cc5c(cc4OC)N(C)[C@H]4[C@@](O)(C(=O)OC)[C@H](OC(C)=O)[C@]6(CC)C=CCN7CC[C@]54[C@@H]76)CC(C3)[C@H]1O2 (stereo partly drawn),2.86% (active)
8,COC(=O)N/N=C/c1c[n+]([O-])c2ccccc2[n+]1[O-],101% (inactive)
9,Cn1ccnc1CN1CCSC(C(=O)Nc2ccccc2)C1 (stereo not drawn),96% (inactive)
10,CCNC(=O)Oc1ccc(/C(=C(/C)Cc2ccc(OC)cc2)c2ccc(OCCN(CC)CC)cc2)cc1,74.5% (inactive)
11,Cc1ccc(-c2nc(C#N)c(S(=O)(=O)N(C)C)o2)cc1,102% (inactive)
12,COCCn1cc(-c2nc(-c3cn(CCOC)c4ncccc34)cs2)c2ccccc21,79.4% (inactive)
13,Nc1nc2ccccc2c2c(=O)c3ccc(Cl)cc3sc12,106% (inactive)
14,CC[C@]1(O)CC2CN(CCc3c([nH]c4ccccc34)C(C(=O)OC)(c3cc4c(cc3OC)N(C=O)[C@H]3[C@@](O)(C(=O)OC)[C@H](OC(C)=O)[C@]5(CC)[C@@H]6C[C@@H]6CN6CC[C@]43[C@@H]65)C2)C1 (stereo partly drawn),0.385% (active)
15,CN1CCN(CCCN2c3ccccc3Sc3ccc(Cl)cc32)CC1,85.1% (inactive)
16,Nc1ncc(-c2ccc3ncnc(N4CCc5ccc(Cl)cc54)c3c2)cc1C(F)(F)F,2.93% (active)
17,CC(C)(C)c1cc(NC(=O)Nc2ccc(-c3cn4c(n3)sc3cc(OCCN5CCOCC5)ccc34)cc2)no1,-83.3% (active) and 13.6% (inactive)
18,CC1(Cc2ccccc2)CC2=C(C(=O)O1)C(c1ccccc1)NC(=O)N2 (stereo not drawn),94.5% (inactive)
19,COc1cc(C=O)ccc1Oc1ccc([N+](=O)[O-])cc1[N+](=O)[O-],107% (inactive)
